# Compound activity: PubChem, The Scripps Research Institute Molecular Screening Center
# Shown are actives, neighbours in structure and some others; about 3.4% of the full set was active somewhere.
# GPR151 ag: activators of human GPR151. Q8TDV0. PathHunter beta-arrestin GPR151 cells, luminescence. activation, % at 11.2 µM. 1% of 650,000 active; in the data active = activation above about 4.9%;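 also: 0% = median of compound wells and 100% = cells with positive control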
# TEAD-YAP block: TEAD-YAP interaction inhibition. HEK-TIYL cells, TEAD-Gal4/YAP UAS-luciferase luminescence. inhibition, % at 9.12 µM. 1.4% of 640,000 active. AID 1259422; in the data active = inhibition above about 32%;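 also: 0% = median of test compound wells and 100% = reference inhibitor wells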
# MITF inh: inhibitors of human MITF. 0.91% of 650,000 active. AlphaScreen MITF homodimerization, bead proximity signal. O75030. inhibition, % at 2.6 µM; in the data active = inhibition above about 50%;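 also: 0% = vehicle wells with protein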
# FBW7 activator: human FBW7 E3 ligase activation, primary screen; normalized activity (activation), % at 26.1 µM; AlphaScreen FBW7–phospho-cyclin E peptide binding, activator screen; AID 1259310; Q969H0; 0.13% of 650,000 active; in the data active = normalized activity above about 1.9%;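 also: purified mutant Fbw7 with reduced substrate affinity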
# Target sequence (Q969H0 whole entry, looked up): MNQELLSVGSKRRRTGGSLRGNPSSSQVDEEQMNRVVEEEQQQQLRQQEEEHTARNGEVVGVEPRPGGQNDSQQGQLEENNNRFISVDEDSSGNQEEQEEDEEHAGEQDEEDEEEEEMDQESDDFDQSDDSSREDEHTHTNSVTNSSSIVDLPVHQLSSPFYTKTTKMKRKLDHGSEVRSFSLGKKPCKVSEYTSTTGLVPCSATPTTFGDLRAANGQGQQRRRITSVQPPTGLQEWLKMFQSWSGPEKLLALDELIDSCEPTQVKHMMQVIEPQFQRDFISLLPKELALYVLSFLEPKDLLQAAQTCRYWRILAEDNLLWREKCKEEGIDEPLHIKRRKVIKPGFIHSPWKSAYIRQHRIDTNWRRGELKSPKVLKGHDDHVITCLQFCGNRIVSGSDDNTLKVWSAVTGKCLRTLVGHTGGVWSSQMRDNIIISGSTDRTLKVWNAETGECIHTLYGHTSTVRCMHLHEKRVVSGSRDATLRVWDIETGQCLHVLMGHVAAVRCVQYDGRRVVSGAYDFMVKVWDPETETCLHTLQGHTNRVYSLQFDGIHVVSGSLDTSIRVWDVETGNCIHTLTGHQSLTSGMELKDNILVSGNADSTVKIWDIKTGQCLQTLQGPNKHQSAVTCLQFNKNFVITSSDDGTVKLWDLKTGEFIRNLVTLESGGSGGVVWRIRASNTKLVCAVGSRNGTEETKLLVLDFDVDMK
# Numbers without * were called inactive; ! = not active in a repeat.
SMILES,GPR151 ag,TEAD-YAP block,MITF inh,FBW7 activator
COc1ccc(-n2nc(C(=O)NCC(=O)NCC3COc4ccccc4O3)c3ccccc3c2=O)cc1OC (configuration not stated),0.1,36.4*,-1.7,0.2
CCS(=O)(=O)N1CCC(c2nc(-c3ccc(C(F)(F)F)cc3)no2)CC1,-1.6,9.1,-2.6,0.9
O=C1C=CC(=NS(=O)(=O)c2cccc(C(=O)O)c2)C=C1,-1.3,-1.7,64.3*,-0.2
COc1ccc(-n2c(/C=C/N(C)C)c([N+](=O)[O-])c3ccc(O)c(CN(C)C)c32)cc1,-0.6,37.6*,5.4,0.2
NNc1nc(Nc2ccccc2)nc(Nc2ccccc2)n1,-0.5,35.0*,3.9,-0.8
CCc1ccc(-c2cn3ccc(C)cc3n2)cc1,-6.4,96.4*,4.7,0.7
COc1ccc2c(c1)OCC(c1nc3cc(-c4cn[nH]c4)c(F)cc3[nH]1)C2 (configuration not stated),0.3,84.2*,-5.1,0.0
O=C1CC(c2ccco2)CC(O)=C1C=NCC1CCNCC1 (configuration not stated),0.6,4.9,0.7,-0.1
O=[N+]([O-])c1ccc(C=Nc2ccc(N=Cc3ccc([N+](=O)[O-])o3)cc2)o1,0.5,14.2,36.1,0.1
O=C(Cc1csc(N2CCOCC2)n1)NNC(=S)Nc1ccc(Cl)cc1Cl,-0.7,-3.2,17.4,0.2
CCOC(=O)NC(=O)CSc1nc2ccccc2o1,-1.9,2.6,-1.4,-0.1
Cc1cc(C)cc(OCC(=O)Nc2ccc(F)c([N+](=O)[O-])c2)c1,3.5,36.9*,2.8,0.0
CCc1cc(OCCCNCCN2CCOCC2)ccc1Cl,-1.1,-6.8,48.4,0.1
CCN1CCN(C(=O)CN(C)S(=O)(=O)c2ccc(Br)cc2)CC1,-2.5,12.5,1.1,0.0
Cc1no[n+]([O-])c1COc1ccccc1C=C1C(=O)NC(=O)NC1=O,0.6,-2.9,12.5,-0.4
OCCNc1nc(-c2csc3ccccc23)nc2c1ncn2-c1ccsc1,0.5,43.9*,7.3,0.0
CC1=C(C(=O)OCCc2ccccc2)C(c2ccccc2F)C2=C(CC(c3cccs3)CC2=O)N1 (configuration not stated),-1.2,-9.1,2.2,0.1
Cc1nccn1CC(C)C(=O)N1CCN(Cc2ccccc2F)C[C@@H]1C(C)C (some centres not stated),-0.5,-0.6,-10.9,0.2
CCc1ccccc1NC(=O)CN(c1ccc(C)cc1)S(=O)(=O)c1ccc(OC)cc1,-1.9,5.5,11.5,0.2
COC(=O)c1cc(C(=O)N2CCN(c3cccc(Cl)c3)CC2)cc([N+](=O)[O-])c1,0.7,63.1*,3.8,0.0
Cc1cc2nc(-c3ccc(C)c(N)c3)oc2cc1C,-6.4,35.7*,2.2,-0.2
O=c1oc2ccccc2cc1-c1cn2ccccc2n1,-10.8,74.6*,0.7,0.1
O=C(O)C1CCCN(S(=O)(=O)c2cccc3nonc23)C1 (configuration not stated),-1.3,-14.4,14.3,1.1
CCC1CN(S(=O)(=O)c2ccc3c(c2)NC(=O)CC(=O)N3)c2cc(Cl)ccc2O1 (configuration not stated),1.9,5.0,6.9,0.2
COc1ccc(/C(N)=N/OC(=O)COc2cc(C)c(Cl)c(C)c2)cc1,-1.9,8.6,12.2,-0.1
SMILES,GPR151 ag,TEAD-YAP block,MITF inh,FBW7 activator
O=C1CCN(C(=O)c2ccc(-c3nc4ccccc4s3)s2)CC1,-10.9,98.9*,12.7,0.4
CCOc1cc(C2CC(=O)Nc3ccc4ccccc4c32)cc(Br)c1O (configuration not stated),1.4,36.2*,1.5,0.1
COc1ccc(-c2nc3cc(N)ccc3o2)cc1,-5.8,31.5,-3.4,0.2
Cc1ccc(CNc2ccnc3c(-c4ccc(CO)cc4)cnn23)c(C)c1,1.2,-0.9,10.3,0.1
CN1CCN(C(=O)NC2CCCN2S(=O)(=O)c2ccc(Cl)cc2)CC1 (configuration not stated),-1.5,11.3,-19.2,0.1
CCOc1c(Br)cc(/C=C2\C(=O)ON=C2C)cc1OC,1.5,-8.0,77.9*,-0.1
COc1ccc(C2=CC(c3ccccc3F)n3c(nc4ccccc43)N2)cc1 (configuration not stated),-5.5,35.0*,4.0,0.3
Cc1ccc2nc(-c3ccc4c(c3)NC(=O)CO4)cn2c1,-0.6,-49.4,3.1,0.2
O=C(Nc1ccc2oc(-c3ccc(I)cc3)nc2c1)c1ccc2c(c1)OCCO2,-0.9,-16.6,-10.2,0.0
CN(Cc1ccccc1)C1=CC(=[N+]2CCCC2)CC(C)(C)C1,1.4,80.2*,-3.4,-0.2
CCCc1ccc(Oc2cn[nH]c2-c2ccc(O)cc2O)cc1,0.3,65.3*,2.7,-0.2
CCCCOC(=O)c1cccc(NC(=O)c2ccccc2Cl)c1,0.6,-4.7,8.6,0.0
CC(C)n1cnc2c(NC3CCN(Cc4ccccc4)CC3)nc(Cl)nc21,0.5,46.8*,-2.1,0.0
O=C(Cc1ccc([N+](=O)[O-])cc1)N/N=C/c1ccc(C(=O)O)cc1,-0.3,8.3,-5.8,0.1
CCc1nc(SCc2ccc(Cl)cc2Cl)c(C#N)c2c1CCCC2,-1.3,1.4,7.2,2.2*
Cc1ccc(/C=C2\SC(=S)N(NC(=O)c3ccc(O)cc3)C2=O)o1,-1.9,6.3,54.1*,-0.1
CC1CCN(Cc2ccc(-c3nnn(CC(=O)Nc4ccccc4F)n3)cc2)CC1,-0.7,11.7,10.5,-0.1
CC1CC(C)CN(S(=O)(=O)c2ccc3c(c2)oc(=O)n3CC(=O)NC(C)(C)C)C1 (configuration not stated),0.4,-0.7,-1.6,-0.2
FC(F)(F)c1ccc(Cn2cnc3c(NCCN4CCOCC4)nc(-c4cccs4)nc32)cc1,2.1,3.6,10.8,0.0
Cc1nc2ccccc2n1CC1CCN(CC(=O)Nc2ccc(F)cc2F)CC1,-1.1,54.5*,-6.9,0.0
COc1ccc(-c2nc3ccccc3c(=O)n2NCc2ccc(O)cc2)cc1OC,0.8,40.5*,18.3,0.0
Cc1cccc(C(=O)Nc2snc(Cl)c2C#N)c1,-0.2,38.6*,-0.4,0.1
Cc1nc(SCc2ccc(OC(C)C)cc2)n[nH]1,-5.1,95.2*,14.7,0.5
c1ccc(-c2cn3nc(-c4ccccc4)sc3n2)cc1,-0.7,44.2*,5.9,0.2
O=C(NC(N1CCOCC1)C(Cl)(Cl)Cl)c1cccs1 (configuration not stated),-0.2,9.8,12.6,0.7
SMILES,GPR151 ag,TEAD-YAP block,MITF inh,FBW7 activator
COc1ccc(-n2cc(-c3ccccc3)c3c(N(C)C4CCCCC4)ncnc32)cc1,0.4,1.6,1.8,0.0
CC[C@@]1(O)C(=O)OCc2c1cc1n(c2=O)Cc2cc3c(CN(C)C)c(O)ccc3nc2-1,-0.4,12.4,66.6*!,-0.2
O=C(NCc1cccnc1)/C(=C/c1ccc(-c2ccc(Br)cc2)o1)S(=O)(=O)c1ccccc1,-0.3,35.4*,1.9,0.0
COc1ccc(-c2nc(C)c(CCNC(=O)c3cccs3)s2)cc1OC,0.8,-49.0,3.3,0.1
COc1cccc(S(=O)(=O)NCc2ccccn2)c1,-1.7,10.3,8.8,0.0
COC(C(=O)N/N=C/c1ccc2c3c(cccc13)CC2)c1ccccc1 (configuration not stated),1.2,-1.0,15.6,0.1
COc1ccc(N(C(=O)Cc2cccs2)C(C(=O)NC2CCCC2)c2ccncc2)cc1 (configuration not stated),1.0,-27.7,-0.8,0.0
O=C(CSc1nc2[nH]ncc2c(=O)n1-c1ccccc1)Nc1ccc([N+](=O)[O-])cc1Cl,-0.6,15.3,-2.2,-0.1
Cc1ccc(-n2nc(C)c(NC(=O)CCl)c2C)cc1C,2.3,44.7*,-6.8,0.2
CC(=O)NC(c1ccc2c(c1)OCO2)c1cc(Cl)c2cccnc2c1O (configuration not stated),-0.9,70.6*,33.8,-0.8
CCN(CC)S(=O)(=O)c1ccc(N=Nc2cnc(N)s2)cc1,0.8,-7.6,11.4,-0.2
Cc1cccc(C(=O)Nc2cccc(-c3nc4ccccc4s3)c2)c1,0.2,-0.2,-7.0,-0.1
